Results: PubChem BioAssay AID1159580 (chemical genetic matrix, 2015)
The campaign covered roughly 5,500 compounds. About 2,000 (36%) were called active. Roughly 18% stayed inconclusive and do not appear here. Rule as the data show it: active = normalized growth mostly below about 0.91 (no sharp cut-off); inconclusive = no clear call, values can overlap the other calls; inactive = mostly above about 0.92. Some of the results follow.

Assay: chemical genetic growth profiling, strain panel (AID 1159580);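 also: tested at 20 µM; growth read once vehicle control cultures reached saturation at 30 °C; 1 = growth at the plate median or of vehicle wells; lower values mean less growth of the strain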
Conditions: growth OD
[1] = S. cerevisiae deletion strains, locus YDL101C, strain DUN1, hits give low values
[2] = S. cerevisiae deletion strains, locus YHR030C, strain SLT2, hits give low values
[3] = S. cerevisiae deletion strains, locus YJL095W, strain BCK1, hits give low values
[4] = S. cerevisiae deletion strains, locus YOR061W, strain CKA2, hits give low values

Measured: normalized growth

CS(=O)(=O)c1sc(C(=O)Sc2ccc(Cl)cc2)c2c1C=CCC2
active: S. cerevisiae deletion strains, locus YAR019C, strain CDC15, hits give low values 0.857 | S. cerevisiae deletion strains, locus YBL105C, strain PKC1, hits give low values 0.868 | S. cerevisiae deletion strains, locus YBR135W, strain CKS1, hits give low values 0.855 | S. cerevisiae deletion strains, locus YBR136W, strain MEC1, hits give low values 0.867 | S. cerevisiae deletion strains, locus YBR160W, strain CDC28, hits give low values 0.873 | S. cerevisiae deletion strains, locus YDL017W, strain CDC7, hits give low values 0.881 | S. cerevisiae deletion strains, locus YDL028C, strain MPS1, hits give low values 0.88 | S. cerevisiae deletion strains, locus YDL108W, strain KIN28, hits give low values 0.866 | S. cerevisiae deletion strains, locus YDL132W, strain cdc53, hits give low values 0.848 | S. cerevisiae deletion strains, locus YDL214C, strain PRR2, hits give low values 0.42 | S. cerevisiae deletion strains, locus YDR052C, strain DBF4, hits give low values 0.903 | S. cerevisiae deletion strains, locus YDR054C, strain cdc34, hits give low values 0.771 | S. cerevisiae deletion strains, locus YDR226W, strain ADK1, hits give low values 0.869 | S. cerevisiae deletion strains, locus YDR477W, strain SNF1, hits give low values 0.339 | S. cerevisiae deletion strains, locus YER123W, strain YCK3, hits give low values 0.368 | S. cerevisiae deletion strains, locus YER133W, strain GLC7, hits give low values 0.416 | S. cerevisiae deletion strains, locus YFL009W, strain cdc4, hits give low values 0.857 | S. cerevisiae deletion strains, locus YFL029C, strain CAK1, hits give low values 0.853 | S. cerevisiae deletion strains, locus YFR003C, strain YPI1, hits give low values 0.881 | S. cerevisiae deletion strains, locus YFR019W, strain FAB1, hits give low values 0.327 | S. cerevisiae deletion strains, locus YFR028C, strain CDC14, hits give low values 0.871 | S. cerevisiae deletion strains, locus YGR040W, strain KSS1, hits give low values 0.437 | S. cerevisiae deletion strains, locus YGR052W, strain FMP48, hits give low values 0.492 | S. cerevisiae deletion strains, locus YGR092W, strain DBF2, hits give low values 0.174 | [2] 0.374 | S. cerevisiae deletion strains, locus YHR079C, strain IRE1, hits give low values 0.349 | S. cerevisiae deletion strains, locus YHR082C, strain KSP1, hits give low values 0.511 | S. cerevisiae deletion strains, locus YHR205W, strain SCH9, hits give low values 0.206 | S. cerevisiae deletion strains, locus YIL147C, strain SLN1, hits give low values 0.886 | [3] 0.369 | S. cerevisiae deletion strains, locus YJL157C, strain FAR1, hits give low values 0.358 | S. cerevisiae deletion strains, locus YJR016C, strain ILV3, hits give low values 0.862 | S. cerevisiae deletion strains, locus YJR066W, strain TOR1 (second series), hits give low values 0.103 | S. cerevisiae deletion strains, locus YJR066W, strain TOR1, hits give low values 0.353 | S. cerevisiae deletion strains, locus YKL048C, strain ELM1, hits give low values 0.532 | S. cerevisiae deletion strains, locus YKL067W, strain YNK1, hits give low values 0.428 | S. cerevisiae deletion strains, locus YKL101W, strain HSL1, hits give low values 0.371 | S. cerevisiae deletion strains, locus YKL193C, strain SDS22, hits give low values 0.845 | S. cerevisiae deletion strains, locus YKL203C, strain TOR2, hits give low values 0.379 | S. cerevisiae deletion strains, locus YLR113W, strain HOG1, hits give low values 0.3 | S. cerevisiae deletion strains, locus YLR133W, strain CKI1, hits give low values 0.423 | S. cerevisiae deletion strains, locus YLR403W, strain SFP1, hits give low values 0.217 | S. cerevisiae deletion strains, locus YML070W, strain DAK1, hits give low values 0.397 | S. cerevisiae deletion strains, locus YMR001C, strain CDC5, hits give low values 0.836 | S. cerevisiae deletion strains, locus YMR205C, strain PFK2 (second series), hits give low values 0.458 | S. cerevisiae deletion strains, locus YMR277W, strain FCP1, hits give low values 0.838 | S. cerevisiae deletion strains, locus YNL006W, strain LST8, hits give low values 0.873 | S. cerevisiae deletion strains, locus YNL020C, strain ARK1, hits give low values 0.39 | S. cerevisiae deletion strains, locus YNL161W, strain CBK1, hits give low values 0.862 | S. cerevisiae deletion strains, locus YNL183C, strain NPR1, hits give low values 0.418 | S. cerevisiae deletion strains, locus YNL207W, strain RIO2, hits give low values 0.842 | S. cerevisiae deletion strains, locus YNL222W, strain SSU72, hits give low values 0.856 | S. cerevisiae deletion strains, locus YNL307C, strain MCK1 (second series), hits give low values 0.221 | S. cerevisiae deletion strains, locus YOL078W, strain AVO1, hits give low values 0.839 | S. cerevisiae deletion strains, locus YOL136C, strain PFK27, hits give low values 0.375 | [4] 0.256 | S. cerevisiae deletion strains, locus YOR119C, strain RIO1, hits give low values 0.527 | S. cerevisiae deletion strains, locus YOR231W, strain MKK1, hits give low values 0.353 | S. cerevisiae deletion strains, locus YOR329C, strain SCD5, hits give low values 0.876 | S. cerevisiae deletion strains, locus YPL031C, strain PHO85, hits give low values 0.308 | S. cerevisiae deletion strains, locus YPL153C, strain RAD53, hits give low values 0.279 | S. cerevisiae deletion strains, locus YPL204W, strain HRR25, hits give low values 0.286 | S. cerevisiae deletion strains, locus YPL209C, strain IPL1, hits give low values 0.854 | S. cerevisiae deletion strains, locus YPL256C, strain CLN2, hits give low values 0.521 | S. cerevisiae deletion strains, locus YPR025C, strain CCL1, hits give low values 0.863 | S. cerevisiae deletion strains, strain TSCII, hits give low values 0.841
inactive: [1] 0.92 | S. cerevisiae deletion strains, locus YJL128C, strain PBS2, hits give low values 0.894 | S. cerevisiae deletion strains, locus YPR106W, strain ISR1, hits give low values 0.928 | S. cerevisiae deletion strains, locus YPR111W, strain DBF20, hits give low values 0.929 | S. cerevisiae deletion strains, strain NNK1, hits give low values 0.907

CCCCSP(=O)(SCCCC)SCCCC
inactive: S. cerevisiae deletion strains, locus YAL013W, strain DEP1, hits give low values 1.01 | S. cerevisiae deletion strains, locus YBR021W, strain FUR4, hits give low values 1 | S. cerevisiae deletion strains, locus YBR229C, strain ROT2, hits give low values 1.01 | S. cerevisiae deletion strains, locus YCL029C, strain bik1, hits give low values 1.01 | S. cerevisiae deletion strains, locus YDL035C, strain GPR1, hits give low values 1.01 | S. cerevisiae deletion strains, locus YDL074C, strain BRE1, hits give low values 1.04 | [1] 1.02 | S. cerevisiae deletion strains, locus YDL134C, strain PPH21, hits give low values 1.01 | S. cerevisiae deletion strains, locus YDL185W, strain tfp1, hits give low values 1.01 | S. cerevisiae deletion strains, locus YDL192W, strain arf1, hits give low values 1.01 | S. cerevisiae deletion strains, locus YDR101C, strain arx1, hits give low values 1.01 | S. cerevisiae deletion strains, locus YDR150W, strain NUM1, hits give low values 1.01 | S. cerevisiae deletion strains, locus YDR162C, strain NBP2, hits give low values 1.02 | S. cerevisiae deletion strains, locus YDR318W, strain mcm21, hits give low values 1.01 | S. cerevisiae deletion strains, locus YDR388W, hits give low values 1.01 | S. cerevisiae deletion strains, locus YDR502C, strain sam2, hits give low values 1.01 | S. cerevisiae deletion strains, locus YEL061C, strain CIN8, hits give low values 1.01 | S. cerevisiae deletion strains, locus YER110C, hits give low values 1.01 | S. cerevisiae deletion strains, locus YER155C, strain BEM2, hits give low values 1.01 | S. cerevisiae deletion strains, locus YER167W, strain BCK2, hits give low values 1.02 | S. cerevisiae deletion strains, locus YGL078C, strain dbp3, hits give low values 1.01 | S. cerevisiae deletion strains, locus YGL086W, strain mad1, hits give low values 1 | S. cerevisiae deletion strains, locus YGL248W, strain PDE1, hits give low values 1.02 | S. cerevisiae deletion strains, locus YGR078C, strain PAC10, hits give low values 1.02 | S. cerevisiae deletion strains, locus YGR135W, strain pre9, hits give low values 1 | S. cerevisiae deletion strains, locus YGR229C, strain SMI1, hits give low values 1.04 | S. cerevisiae deletion strains, locus YGR252W, strain gcn5, hits give low values 0.984 | [2] 1.02 | S. cerevisiae deletion strains, locus YHR079C, strain IRE1 (second series), hits give low values 1.01 | S. cerevisiae deletion strains, locus YHR094C, strain hxt1, hits give low values 1 | S. cerevisiae deletion strains, locus YHR129C, strain ARP1, hits give low values 1.02 | S. cerevisiae deletion strains, locus YHR200W, strain rpn10, hits give low values 1 | S. cerevisiae deletion strains, locus YIL066C, strain RNR3, hits give low values 1.02 | S. cerevisiae deletion strains, locus YIL073C, strain SPO22, hits give low values 1.06 | S. cerevisiae deletion strains, locus YIL125W, strain kgd1, hits give low values 1.01 | S. cerevisiae deletion strains, locus YIR030C, strain dcg1, hits give low values 0.996 | [3] 1.05 | S. cerevisiae deletion strains, locus YJL134W, strain LCB3, hits give low values 1.02 | S. cerevisiae deletion strains, locus YJL168C, strain set2, hits give low values 1.01 | S. cerevisiae deletion strains, locus YJL187C, strain SWE1 (second series), hits give low values 1.01 | S. cerevisiae deletion strains, locus YJR043C, strain POL32, hits give low values 1.01 | S. cerevisiae deletion strains, locus YJR075W, strain HOC1, hits give low values 1.02 | S. cerevisiae deletion strains, locus YKL009W, strain mrt4, hits give low values 0.961 | S. cerevisiae deletion strains, locus YKL068W, hits give low values 1.01 | S. cerevisiae deletion strains, locus YKL085W, strain MDH1 (second series), hits give low values 1.01 | S. cerevisiae deletion strains, locus YKL085W, strain MDH1, hits give low values 1.01 | S. cerevisiae deletion strains, locus YKL190W, strain CNB1, hits give low values 1.02 | S. cerevisiae deletion strains, locus YKR001C, strain vps1, hits give low values 1.01 | S. cerevisiae deletion strains, locus YLR039C, strain RIC1, hits give low values 1.05 | S. cerevisiae deletion strains, locus YLR058C, strain SHM2, hits give low values 1.01 | S. cerevisiae deletion strains, locus YLR102C, strain apc9, hits give low values 0.995 | S. cerevisiae deletion strains, locus YLR262C, strain YPT6, hits give low values 1.04 | S. cerevisiae deletion strains, locus YLR268W, strain sec22, hits give low values 1.01 | S. cerevisiae deletion strains, locus YLR330W, strain CHS5, hits give low values 1.01 | S. cerevisiae deletion strains, locus YLR342W, strain FKS1 (second series), hits give low values 1.04 | S. cerevisiae deletion strains, locus YLR371W, strain rom2, hits give low values 0.999 | S. cerevisiae deletion strains, locus YLR418C, strain cdc73, hits give low values 1.02 | S. cerevisiae deletion strains, locus YML016C, strain PPZ1, hits give low values 1.02 | S. cerevisiae deletion strains, locus YML032C, strain rad52, hits give low values 1.01 | S. cerevisiae deletion strains, locus YML124C, strain tub3, hits give low values 1.01 | S. cerevisiae deletion strains, locus YMR078C, strain ctf18, hits give low values 1.01 | S. cerevisiae deletion strains, locus YMR223W, strain ubp8, hits give low values 1 | S. cerevisiae deletion strains, locus YMR263W, strain SAP30, hits give low values 1.02 | S. cerevisiae deletion strains, locus YMR307W, strain GAS1, hits give low values 1.2 | S. cerevisiae deletion strains, locus YNL067W, strain RPL9B, hits give low values 1.01 | S. cerevisiae deletion strains, locus YNL128W, strain TEP1, hits give low values 1.01 | S. cerevisiae deletion strains, locus YNL153C, strain GIM3, hits give low values 1.01 | S. cerevisiae deletion strains, locus YNL233W, strain BNI4, hits give low values 1.01 | S. cerevisiae deletion strains, locus YNL250W, strain rad50, hits give low values 1.01 | S. cerevisiae deletion strains, locus YNL271C, strain bni1, hits give low values 0.998 | S. cerevisiae deletion strains, locus YNL298W, strain CLA4, hits give low values 1.02 | S. cerevisiae deletion strains, locus YNL307C, strain MCK1, hits give low values 0.992 | S. cerevisiae deletion strains, locus YNL322C, strain KRE1, hits give low values 1.01 | S. cerevisiae deletion strains, locus YNR052C, strain pop2, hits give low values 1.01 | S. cerevisiae deletion strains, locus YOL006C, strain TOP1, hits give low values 1.07 | S. cerevisiae deletion strains, locus YOL012C, strain htz1 0.841 | S. cerevisiae deletion strains, locus YOL147C, strain pex11, hits give low values 1.01 | [4] 1.01 | S. cerevisiae deletion strains, locus YOR069W, strain VPS5, hits give low values 1.02 | S. cerevisiae deletion strains, locus YOR136W, strain idh2, hits give low values 1 | S. cerevisiae deletion strains, locus YOR144C, strain elg1, hits give low values 1.02 | S. cerevisiae deletion strains, locus YOR184W, strain ser1, hits give low values 0.987 | S. cerevisiae deletion strains, locus YOR316C, strain cot1, hits give low values 1.01 | S. cerevisiae deletion strains, locus YPL055C, strain LGE1, hits give low values 1.03 | S. cerevisiae deletion strains, locus YPL241C, strain CIN2, hits give low values 1.02 | S. cerevisiae deletion strains, locus YPR119W, strain clb2, hits give low values 1.01 | S. cerevisiae deletion strains, locus YPR141C, strain kar3, hits give low values 1.02 | S. cerevisiae deletion strains, locus YPR163C, strain tif3, hits give low values 1.01 | S. cerevisiae deletion strains, locus YPR167C, strain met16, hits give low values 1 | S. cerevisiae deletion strains, strain wtn01, hits give low values 0.996 | S. cerevisiae strains, strain wild type, hits give low values 1.02
